# In PubChem BioAssay AID1210 (NMMLSC, 2008):
# Calls of active or inactive are those of the source.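 The calls were made as follows: active = blocks over 70% of labeled estradiol binding at 10 µM, or over a set limit at 100 nM; inactive = the rest.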
# Target: Estrogen receptor beta (Homo sapiens) (UniProt Q92731)
# Test: displacement of fluorescent estrogen from ERbeta – cell-based, Cos7 ERbeta-GFP, flow cytometry, primary screen (AID 1210);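 also: 0% = DMSO vehicle wells and 100% = complete loss of labeled estradiol signal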
# Details: fluorescent estrogen binding, stronger effect = higher value
# [1] = ligand binding inhibition, at 0.1 µM
# Estrogen receptor beta (Homo sapiens), sequence (Q92731 whole entry, looked up): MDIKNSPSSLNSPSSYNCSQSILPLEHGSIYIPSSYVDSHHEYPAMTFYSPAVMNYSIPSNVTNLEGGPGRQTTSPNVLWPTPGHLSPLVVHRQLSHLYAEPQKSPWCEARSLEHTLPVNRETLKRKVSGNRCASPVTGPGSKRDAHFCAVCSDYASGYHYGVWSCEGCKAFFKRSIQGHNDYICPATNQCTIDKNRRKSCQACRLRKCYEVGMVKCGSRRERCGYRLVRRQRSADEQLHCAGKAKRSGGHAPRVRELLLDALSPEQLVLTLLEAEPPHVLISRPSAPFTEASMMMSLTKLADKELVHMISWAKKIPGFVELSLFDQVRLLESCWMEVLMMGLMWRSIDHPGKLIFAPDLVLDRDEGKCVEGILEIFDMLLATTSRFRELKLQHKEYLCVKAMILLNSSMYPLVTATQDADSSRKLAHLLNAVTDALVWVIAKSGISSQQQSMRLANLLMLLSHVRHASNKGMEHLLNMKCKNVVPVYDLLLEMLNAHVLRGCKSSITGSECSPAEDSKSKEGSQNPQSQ
SMILES,inhibition (at 10 µM),inhibition [1]
CCOc1ccc(C2C3=C(Nc4nc(N)[nH]c(=O)c42)c2ccccc2C3=O)cc1 (stereo unspecified),22% (inactive),39%
O=C(Nc1ccc(-c2nc3ccc(NC(=O)c4cccs4)cc3[nH]2)cc1)c1cccs1,58% (inactive),18%
Oc1ccc(-c2nccc(-c3cccs3)n2)cc1,28% (inactive),14%
CC(=O)Nc1ccc(N=Cc2nc(-c3ccc(C)cc3)oc2O)cc1,68% (inactive),56%
CCOC(=O)c1c(NC(=O)CSc2nnc(-c3ccccc3)o2)sc(C(C)=O)c1C,40% (inactive),32%
COc1nc(-c2ccc(Cl)cc2)ccc1-c1noc(-c2ccco2)n1,72% (active),56%
Cc1ccc2c(Cl)cc(Cl)c(OCC(=O)NCc3ccco3)c2n1,29% (inactive),38%
O=C(Nc1ccc2nn(-c3ccccc3)nc2c1)c1ccc2c(c1)OCO2,27% (inactive),14%
COc1ccc(C2Nc3ccccc3C(=O)N2c2ccc(Cl)cc2)cc1Cn1cc([N+](=O)[O-])cn1 (stereo unspecified),63% (inactive),36%
Cc1cc(=O)oc2c(CN3CCC(C)CC3)c(O)c(Cl)cc12,20% (inactive),11%
Nc1ccc(-c2nc3ccc(C(=O)O)cc3s2)cc1,65% (inactive),10%
O=S(=O)(Nc1ncnc2sc3c(c12)CCC3)c1ccc2ccccc2c1,12% (inactive),31%
CC12CCC(=O)N1C(C(=O)OCC(=O)Nc1sccc1C#N)CS2 (stereo unspecified),37% (inactive),47%
COc1ccccc1/C=c1\sc2nc(-c3ccco3)nn2c1=O,60% (inactive),21%
Oc1ccc(-c2csc(-c3c[nH]c4ccccc34)n2)c(O)c1,81% (active),29%
O=C(O)C1Nc2c(O)cccc2C2C=CCC12 (stereo unspecified),0% (inactive),4%
COc1ccc(CCn2c(SCC(=O)Nc3cc(C)on3)nc3ccsc3c2=O)cc1OC,66% (inactive),18%
Cc1ccc(-n2nnnc2SCC(=O)Nc2ccc3c(c2)COC3=O)cc1C,15% (inactive),2%
Cc1ccc(-n2c(=O)c(C#N)cc3c(=O)n4cccc(C)c4nc32)cc1,72% (active),29%
CCCc1nc2sc3ccccc3c(=O)c2c(=O)n1Cc1ccco1,21% (inactive),5%
C/C=C(/C(=C/C)c1ccc(O)cc1)c1ccc(O)cc1,55% (active),85%
Cc1ccnc(NS(=O)(=O)c2ccc(NC(=O)c3cc(-c4ccc(Br)cc4)nc4ccccc34)cc2)n1,0% (inactive),51%

SMILES,inhibition (at 10 µM),inhibition [1]
C/C(N)=C(/C#N)C(=O)CSc1nnc(COc2ccccc2Cl)o1,44% (inactive),44%
c1ccc(Cc2nnc3sc(-c4ccco4)nn23)cc1,18% (inactive),60%
O=Cc1ccc2oc3nc4n(c(=O)c3c(=O)c2c1)CCCS4,15% (inactive),2%
Cc1cc(C(=O)O)ccc1-n1c(C)ccc1C,69% (inactive),49%
Cc1ccc(OCc2ccoc2C(=O)O)cc1C,0% (inactive),8%
O=C(Nc1nc(-c2nc3ccccc3s2)cs1)C1COc2ccccc2O1 (stereo unspecified),19% (inactive),2%
Cc1cc(-c2nn3c(-c4ccccc4)nnc3s2)c2ccccc2n1,71% (active),45%
CC1(C)CC(=O)C2=C(C1)OC(c1ccc(O)cc1)C(C#N)=C2N (stereo unspecified),47% (inactive),49%
COc1ccc(C2CC(c3c(-c4ccccc4)c4cc(Cl)ccc4[nH]c3=O)=NN2S(C)(=O)=O)cc1OC (stereo unspecified),1% (inactive),64%
COc1ccc(OC)c(/C=N/c2oc(-c3ccco3)c(-c3ccco3)c2C#N)c1,31% (inactive),31%
Cc1ccc(C)c(SCC(=O)OCC(=O)c2ccco2)c1,50% (inactive),57%
Cc1cc(C)c2c(c1)NC(c1cc3c(cc1Br)OCO3)C1CC=CC21 (stereo unspecified),42% (inactive),46%
Fc1ccc2c(c1)[C@H]1OCC[C@H]1[C@@H](c1ccco1)N2,37% (inactive),1%
Cc1ccc2occ(C3NC(C(=O)O)CS3)c(=O)c2c1 (stereo unspecified),62% (inactive),27%
Cc1ccc2c(c1)c(=O)c1c3n2CCN(C(=O)CCl)C3CC1 (stereo unspecified),37% (inactive),33%
Cc1nn(-c2ccccc2)c(/N=C/c2ccc(O)cc2)c1-c1ccccc1,78% (active),44%
CCCOc1ccc(-c2nn(-c3ccccc3)cc2/C=C2\SC(N)=NC2=O)cc1,36% (inactive),19%
CSc1ccccc1NC(=O)c1noc2c1CCC2,26% (inactive),12%
CC(Oc1ccc(Cl)cc1Cl)C(=O)Nc1ccc2oc(-c3ccncc3)nc2c1 (stereo unspecified),50% (inactive),27%
COc1cccc(C(=O)NC2CCN(C(=O)N3c4ccccc4Sc4ccccc43)CC2)c1,43% (inactive),17%
Cc1ccc(-c2nn(-c3ccccc3)cc2CSC(=N)N)cc1,38% (inactive),33%
